# Laboratory results published in PubChem BioAssay (NCATS).
# Several values for one entry are separate records, joined by “and”; a condition that tells them apart may be missing. Equal values may be shown once. Inconclusive results are not listed. Values without a mark were called inactive. Calls follow the shape of the full dose curve. Residues, ends and D or L forms follow the SMILES beside them.
# Target: Bile acid receptor (Homo sapiens) (UniProt Q96RI1)
# Assay: qHTS assay for small molecule agonists of farnesoid X receptor signaling (AID 588527);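 also: series mostly up to about 77 µM; 0% = vehicle basal and 100% = reference agonist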
# Details: HEK293T FXR-UAS-bla, beta-lactamase ratio, 16 h; hits give high values
# Text: NIH Chemical Genomics Center [NCGC] U.S. Environmental Protection Agency [EPA] National Institutes of Environmental Health Sciences [NIEHS] National Toxicology Program [NTP] NCGC Assay Overview The farnesoid-X-receptor (FXR), a nuclear hormone receptor is highly expressed in liver, intestine, kidney and adrenal cortex. Natural ligands of FXR are the bile acids (Cholic acid, Chenodeoxy cholic acid etc). It is an important regulator of diverse metabolic pathways, including the bile acid homeostasis, lipid and glucose metabolisms. FXR regulates the expression of target genes by binding either as a monomer or as a heterodimer with RXR (retinoid X receptor). As FXR regulates a large number of target genes involved in bile acid, lipoprotein and glucose metabolisms, it is a potential pharmacological target for bile acid and lipid disorders. Thus screening environmental chemicals on FXR signaling can be used for the studies focused on metabolic syndrome, hepatic and intestinal toxicity etc.
# NCGC Assay Protocol Summary Using a beta-lactamase reporter-gene under control of Farnesoid X receptor (FXR) response element, a cell-based assay [GeneBLAzer FXR-UAS-bla assay developed by Invitrogen] was used to measure FXR ligands signaling. GeneBLAzer FXR-UAS-bla HEK293T cells were used with assay medium containing 10% dialyzed FBS. The assay was performed in clear bottom black Greiner 1536-well plates. Chenodeoxycholic acid and Guggulsterone were used in the screen as agonist and antagonist positive controls respectively. Library compounds were measured for their ability to stimulate the reporter gene activity. Compounds were screened in a titration series in 1536-well format. […] Data was normalized relative to Chenodeoxycholic acid control (100 uM, 100%), and DMSO only wells (basal, 0%). Concentration-response titration points for each compound were fitted to the Hill equation yielding concentrations of half-maximal stimulation (EC50) and maximal response (efficacy) values. qHTS protocol for FXR beta-lactamase assay in agonist mode [Step] [Parameter] [Value] [Description] 1. Reagent; 6 uL; 5000 cells/well 2. Incubation; 37 C for 5-7 hrs 3. Compounds; 23 nL; 0.59 nM to 92 uM 4. Controls (Chenodeoxycholic acid); 23 nL, - One column with dose response, start 200 uM, 1:2 dilutions in duplicates - Final concentrations of 100 uM and 60 uM in two columns 5. Incubation; 37 C for 16 hrs 6. Detection reagent; 1 uL of CCF4-dye 7. Incubation; RT for 2 hrs 8. Detection; Fluorescence; Envision plate reader
# Bile acid receptor (Homo sapiens), sequence (Q96RI1 whole entry, looked up): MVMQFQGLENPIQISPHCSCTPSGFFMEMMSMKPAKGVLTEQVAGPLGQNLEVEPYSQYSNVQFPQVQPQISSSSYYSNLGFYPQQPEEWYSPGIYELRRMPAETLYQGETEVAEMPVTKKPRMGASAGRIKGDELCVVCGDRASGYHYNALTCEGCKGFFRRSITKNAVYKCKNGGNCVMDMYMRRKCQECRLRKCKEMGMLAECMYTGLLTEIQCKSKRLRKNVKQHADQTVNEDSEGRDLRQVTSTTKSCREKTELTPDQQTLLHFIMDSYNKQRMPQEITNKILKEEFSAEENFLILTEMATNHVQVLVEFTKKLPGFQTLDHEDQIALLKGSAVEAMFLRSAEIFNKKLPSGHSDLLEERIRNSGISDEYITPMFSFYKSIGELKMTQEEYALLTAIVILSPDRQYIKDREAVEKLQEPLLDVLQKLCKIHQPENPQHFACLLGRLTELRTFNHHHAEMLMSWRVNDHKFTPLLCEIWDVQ
row,SMILES,activation
1,O=C(c1ccccc1)c1ccccc1,-1.37% and -0.544%
2,O=C(O)c1cc(-c2ccccc2)nc2ccccc12,-1.96%
3,Cc1c(C)c2c(c(C)c1O)CCC(C)(COc1ccc(CC3SC(=O)NC3=O)cc1)O2 (stereo not given),9.23%
4,Cc1cc(NS(=O)(=O)c2ccc(N)cc2)no1,-1.53%
5,CC(=O)Nc1ccccc1,3.71%
6,Nc1nc(Cl)nc2c1ncn2[C@H]1C[C@H](O)[C@@H](CO)O1,-0.12%
7,COc1ccc2[nH]cc(CCNC(C)=O)c2c1,0.0339% and -2.2% and -1.63%
8,CCCCOC(=O)c1ccc(O)cc1,2.27%
9,C[C@]1(O)CC[C@H]2[C@@H]3CCC4=CC(=O)CC[C@]4(C)[C@@]3(F)[C@@H](O)C[C@@]21C,-0.176%
10,Nc1ccc(S(=O)(=O)c2ccc(N)cc2)cc1,5.45% and -0.614%
11,CCCCOC(=O)CC(CC(=O)OCCCC)(OC(C)=O)C(=O)OCCCC,1.49%
12,Nc1ccc(C(=O)O)cc1,2.28%
13,O=C(O)c1ccc(S(=O)(=O)N(Cl)Cl)cc1,0.222%
14,COc1ccc(C(=O)c2ccccc2)c(O)c1,-3.45% and -6.15%
15,CC(=O)c1ccc(S(=O)(=O)NC(=O)NC2CCCCC2)cc1,-2.29% and -1.81%
16,CCCCCCCC(=O)OCC(COC(=O)CCCCCCC)OC(=O)CCCCCCC,-2.1%
17,Cc1cc(=O)n(-c2ccccc2)n1C,1.08%
18,COC(=O)[C@H](Cc1ccccc1)NC(=O)[C@@H](N)CC(=O)O (H-Asp-Phe-OMe),-0.395% and 1.51%
19,O=C(O)Cc1cccc2ccccc12,-0.869% and 1.54%
20,Cc1cc(C)nc(NS(=O)(=O)c2ccc(N)cc2)n1,1.04% and -0.0754%

row,SMILES,activation
1,O=P1(N(CCCl)CCCl)NCCCO1 (stereo not given),-1.19% and 1.86%
2,NC(=O)c1ccccc1O,-3.79%
3,Cn1c(=O)c2[nH]cnc2n(C)c1=O,0.492%
4,NCCNCCNCCN,-3.81%
5,O=c1c(-c2ccc(O)cc2)coc2cc(O)cc(O)c12,-3.37%
6,CC12CCC(CC1)C(C)(C)O2,-0.483%
7,CC(C)=CCC/C(C)=C/CO,0.54%
8,Cc1cc(=O)[nH]c(=S)[nH]1,0.173%
9,Cc1ncc(CO)c(CO)c1O,-0.349%
10,C[C@]12CCC(=O)C=C1CC[C@@H]1[C@@H]2CC[C@]2(C)C(=O)CC[C@@H]12,-2.26%
11,CC(=O)O[C@H]1C(=O)[C@@]2(C)[C@H]([C@H](OC(=O)c3ccccc3)[C@]3(O)C[C@H](OC(=O)[C@H](O)[C@@H](NC(=O)c4ccccc4)c4ccccc4)C(C)=C1C3(C)C)[C@]1(OC(C)=O)CO[C@@H]1C[C@@H]2O,3.09%
12,O=C(O)CCCCC(=O)O,-1.88%
13,COc1cc(C=O)ccc1O,-1.98% and -0.968%
14,O=C(O)CCCc1ccc(N(CCCl)CCCl)cc1,-2.97% and 0.833%
15,CC(=O)O[C@]1(C(C)=O)CC[C@H]2[C@@H]3C[C@H](C)C4=CC(=O)CC[C@]4(C)[C@H]3CC[C@@]21C,0.881%
16,CN=C(NC#N)NCCSCc1nc[nH]c1C,1.62%
17,O=c1[nH]c(=O)n([C@H]2C[C@H](O)[C@@H](CO)O2)cc1Br,-3.6%
18,CCCc1c(OCCCCc2nn[nH]n2)ccc(C(C)=O)c1O,7.75%
19,CCOC(=O)c1ccc(O)cc1,0.927%
20,CN1C[C@H](C(=O)N[C@]2(C)O[C@@]3(O)[C@@H]4CCCN4C(=O)[C@H](Cc4ccccc4)N3C2=O)C=C2c3cccc4[nH]cc(c34)C[C@H]21,2.53%
